The values below come from PubChem BioAssay (EPA / NIEHS).

Records with an inconclusive call do not appear. Calls of active or inactive are those of the source. How the source made its calls: active means hit-call score of the fitted dose curve at least 0.9, where 1 is the maximum; inconclusive means response in the unintended direction; inactive means score below 0.9.

This assay is described as follows: Tanguay_ZF_120hpf_NC_legacy: (Legacy) Oregon State University Tanguay Lab 120 Hour Post-fertilization zebrafish Assay for Notochord and Tail Malformation (AID 2283656). On the procedure:
Tanguay_ZF_120hpf_legacy is a whole embryo, multiplexed endpoint assay using zebrafish larvae exposed for 120 hours post fertilization on a 96-well plate.Tanguay_ZF_120hpf_NC_legacy is one of one assay component(s) measured or calculated from the Tanguay_ZF_120hpf_legacy assay. It is designed to make measurements of zebrafish development as detected with brightfield microscopy of developing zebrafish embryos.Data from the assay component Tanguay_ZF_120hpf_NC_legacy was analyzed into 1 assay endpoints. This assay endpoint, Tanguay_ZF_120hpf_NC_legacy, was analyzed in the positive analysis fitting direction relative to DMSO as the negative control and baseline of activity. Using a type of morphology reporter, gain-of-signal activity can be used to understand changes in developmentals as they relate to the whole embryo. To generalize the intended target to other relatable targets, this assay endpoint is annotated to the zebrafish development intended target family, where the subfamily is embryonic notochord morphogenesis.
Zebrafish husbandry: Tropical 5D wild-type adult zebrafish were housed in at an approximate density of 1000 per 100 gallon tank at the Sinnhuber Aquatic Research Laboratory, Oregon State University, Corvallis, OR. Each tank was kept at standard laboratory conditions of 28C on a 14-h light/10-h dark photoperiod in fish water consisting of reverse osmosis water supplemented with a commercially available salt (Instant Ocean). Spawning funnels were placed into the tanks the night prior, and embryos were collected and staged. To increase bioavailability, the chorion was enzymatically removed using pronase (63.6mg/ml, >/= 3.5U/mg, Sigma-Aldrich: P5147) at 4 hours post fertilization (hpf) using a custom automated dechorionator.Chemical exposures: Six hpf dechorionated embryos were placed 1 embryo per well in a 96-well plate prefilled with 90 ul of EM using automated embryo placement systems (AEPS). Ten microliters of each row of dilution plate 2 was added to 2 exposure plates. The final DMSO concentration used was 0.64% (vol/vol). Thirty-two embryos were also exposed to 5uM trimethyltin chloride (positive control). Plates were sealed to prevent evaporation and foil covered to reduce light exposure and kept in a 28C incubator. Embryos were statically exposed until 120 hpf. At 24 hpf, embryos were assessed for photomotor response using a custom photomotor response analysis tool (PRAT) and for developmental toxicity endpoints (MO24: mortality at 24 hpf, DP: developmental progression, SM: spontaneous movement, and NC: notochord distortion). At 120 hpf, locomotor activity was measured using Viewpoint Zebralab and assessed for 18 endpoints. Zebrafish acquisition and analysis program (ZAAP), a custom program designed to inventory, acquire, and manage zebrafish data, was used to collect developmental endpoints as either present or absent (i.e., binary responses were recorded). If mortality occurred for an embryo (at either 24 or 120 hpf), the non-mortality endpoints were not measured.
For the compound `COC(=O)NS(=O)(=O)c1ccc(N)cc1`, the compound was classed as inactive.

`CCCCC(O)(Cn1cncn1)c1ccc(Cl)cc1Cl` (stereo not given): the compound was classed as inactive.

In the case of `CN/C(=N\[N+](=O)[O-])NCc1cnc(Cl)s1`, the call was inactive.

As for `COC(=O)c1c(C(F)F)nc(C(F)(F)F)c(C2=NCCS2)c1CC(C)C`, the call was inactive.

For the compound `Nc1c(Cl)c(Cl)nc(C(=O)O)c1Cl`, the compound was classed as inactive.

Consider `CC(C)Nc1nc(Cl)nc(NC(C)C)n1`, for which the compound was classed as inactive.

Regarding `CC(C)N1C(=O)N(c2ccccc2)CSC1=NC(C)(C)C`, the result was inactive.

For the compound `COP(=O)(OC)O/C(C)=C/C(=O)N(C)C`, the outcome was inactive.

With `CC1(C)CON(Cc2ccccc2Cl)C1=O`, the outcome was inactive.

As to `CC1(C)CCC(=Cc2ccc(Cl)cc2)C1(O)Cn1cncn1` (stereo not given), the call was inactive.

In the case of `CCN(CC)c1nc(C)cc(OP(=S)(OC)OC)n1`, the call was inactive.

With `CCOP(=O)(OCC)Oc1nc(Cl)c(Cl)cc1Cl`, the compound was called inactive.

On to `Clc1nc(Cl)nc(Nc2ccccc2Cl)n1`, for which the result was inactive.

For the compound `C=C(C)CN(CC)c1c([N+](=O)[O-])cc(C(F)(F)F)cc1[N+](=O)[O-]`, the outcome was inactive.

`CC(C)(C)C(=O)C(Oc1ccc(Cl)cc1)n1cncn1` (stereo not given): the call was inactive.

On to `Nc1c(Cl)c(F)nc(OCC(=O)O)c1Cl`, for which the call was inactive.

On to `CCCCC(C#N)(Cn1cncn1)c1ccc(Cl)cc1` (stereo not given), for which the call was inactive.

With `CCN(CC)C(=O)C(C)Oc1cccc2ccccc12` (stereo not given), the outcome was inactive.

With `CCCCOCN(C(=O)CCl)c1c(CC)cccc1CC`, the compound was classed as inactive.

Consider `CS(=O)(=O)c1ccc(C(=O)C2C(=O)CCCC2=O)c([N+](=O)[O-])c1`, for which the outcome was inactive.

As for `Cc1cnc(C2=NC(C)(C(C)C)C(=O)N2)c(C(=O)O)c1` (stereo not given), the call was inactive.

As to `OC(c1ccc(Cl)cc1)(c1ccc(Cl)cc1)C(Cl)(Cl)Cl`, the result was inactive.

For `CSC(=O)c1c(C(F)F)nc(C(F)(F)F)c(C(=O)SC)c1CC(C)C`, the compound was called inactive.

In the case of `N#Cc1c(Cl)cccc1Cl`, the call was inactive.

As to `CCOC(=O)C(C)OC(=O)c1cc(Oc2ccc(C(F)(F)F)cc2Cl)ccc1[N+](=O)[O-]` (stereo not given), the compound was called inactive.

`Cn1c(-c2ccccc2)cc(-c2ccccc2)[n+]1C`: the compound was called inactive.

For the compound `COC(=O)NC(=S)Nc1ccccc1NC(=S)NC(=O)OC`, the result was inactive.

On to `CCNC(=O)NC(=O)C(C#N)=NOC`, for which the result was inactive.

Take `CC1(C)C(C(=O)OC(C#N)c2cccc(Oc3ccccc3)c2)C1(C)C` (stereo not given): the outcome was inactive.

For the compound `COCC(C)N(C(=O)CCl)c1c(C)csc1C` (stereo not given), the compound was called inactive.

In the case of `O=P(O)(O)CCCl`, the outcome was inactive.

In the case of `Cc1ccc(N=CN(C)C=Nc2ccc(C)cc2C)c(C)c1`, the result was inactive.

For `CCOc1nc(F)cc2nc(S(=O)(=O)Nc3c(Cl)cccc3Cl)nn12`, the outcome was inactive.

With `O=C(O)c1c(Cl)ccc2cc(Cl)cnc12`, the compound was classed as inactive.

Regarding `CC(C)NC(=O)N1CC(=O)N(c2cc(Cl)cc(Cl)c2)C1=O`, the outcome was inactive.

For `CO/N=C(/C1=NOCCO1)c1ccccc1Oc1ncnc(Oc2ccccc2Cl)c1F`, the result was inactive.

Turning to `CCOP(=S)(OCC)Oc1nc(Cl)n(C(C)C)n1`, the compound was called inactive.

`COP(=S)(OC)SCn1nnc2ccccc2c1=O`: the call was inactive.

In the case of `Cc1cc(C)nc(Nc2ccccc2)n1`, the compound was classed as inactive.

Regarding `Clc1cccc(C(Cl)(Cl)Cl)n1`, the result was inactive.
